In experiment [1] the target is Cellular tumor antigen p53 (Homo sapiens) (UniProt P04637). Nature of the experiment: Primary qHTS for small molecule compounds that upregulate eGFP-tagged delta133p53alpha (in N-terminal) cells. (AID 2060322).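 For activation: series mostly up to about 56 µM; 0% = DMSO vehicle and 100% = reference activator.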 Note: nearly all actives have a fitted effect of over 75% in size. Note: potency is the fitted concentration of half-maximal effect. The conditions noted are these: NCI-H358 eGFP-delta133p53alpha fluorescence, 24 h; activation: active compounds read high. Put shortly:
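NCI-H358 cells pre-induced 24 h with 10 ng/ml doxycycline to express N-terminal eGFP-delta133p53alpha, then dosed 24 h at 37C without doxycycline; fixed, Hoechst-stained, GFP intensity by laser scanning cytometry, normalized to DMSO (0%) and 57.5 uM 5-azacytidine (100%).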

Experiment [2] addresses Aldehyde dehydrogenase, mitochondrial (Homo sapiens) (UniProt P05091). As to the kind of experiment: qHTS for Inhibitors of the Aldehyde Dehydrogenase Family (ALDH2) Primary screen (AID 2061308).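 Note: plate controls were vehicle for no effect and reference inhibitor for full effect; nearly all actives have a fitted effect of over 55% in size.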
The target in experiment [3] is Retinaldehyde dehydrogenase 3 (Homo sapiens) (UniProt P47895). Nature of the experiment: qHTS for Inhibitors of the Aldehyde Dehydrogenase Family (ALDH1A3) Primary screen (AID 2061315).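 Note: plate controls were DMSO vehicle for no effect and reference inhibitor for full effect.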
Experiment [4] can be described thus: BET inhibitor-based combinations targeting novel dependencies in MECOM-rearranged (r) AML: SET-2 cell line (AID 2202231).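 For viability: plate controls were DMSO treated cells for no effect and wells without cells for full effect.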 Note: nearly all actives have a fitted effect of over 35% in size. Note: potency is the fitted concentration of half-maximal effect. The conditions noted are these: SET-2 AML cells viability, CellTiter-Glo luminescence, 48 h; viability: active compounds read low, concentration not given here. Put shortly: (§1)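 Luminescent ATP readout (CellTiter-Glo) after 48 hr drug exposure gives viability. Curves span 11 concentrations and are normalized to DMSO and empty wells. Activity is reported as area under the curve and its Z-transform within each cell line.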

Experiment [5] in a line: BET inhibitor-based combinations targeting novel dependencies in MECOM-rearranged (r) AML: OCI-AML3 cell line (AID 2202232). Note: nearly all actives have a fitted effect of over 35% in size. Note: potency is the fitted concentration of half-maximal effect. The conditions noted are these: Potency: OCI-AML3 viability. Put shortly: as §1
A short description of experiment [6]: BET inhibitor-based combinations targeting novel dependencies in MECOM-rearranged (r) AML: MV-4-11 cell line (AID 2202233). Note: nearly all actives have a fitted effect of over 45% in size. Note: potency is the fitted concentration of half-maximal effect. In outline:
(§2)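 Luminescent ATP readout (CellTiter-Glo, 15 min at room temperature) after 48 hr drug exposure gave viability. Dose-response curves, normalized to DMSO and empty-well controls, were summarized as area under the curve and its mean-centred Z-score.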

Experiment [7] is described as follows: BET inhibitor-based combinations targeting novel dependencies in MECOM-rearranged (r) AML: UCSD-AML1 cell line (AID 2202235). Note: nearly all actives have a fitted effect of over 40% in size. Note: potency is the fitted concentration of half-maximal effect. In outline:
as §2

Experiment [8] is described as follows: BET inhibitor-based combinations targeting novel dependencies in MECOM-rearranged (r) AML: HNT-34 cell line (AID 2202234).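 Note: plate controls were vehicle wells for no effect and cell-free wells for full effect; nearly all actives have a fitted effect of over 35% in size.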 In outline: as §2
A short description of experiment [9]: BET inhibitor-based combinations targeting novel dependencies in MECOM-rearranged (r) AML: AML-191 cell line (AID 2202236; note: nearly all actives have a fitted effect of over 35% in size; note: potency is the fitted concentration of half-maximal effect). In outline: as §1
Experiment [10] in a line: BET inhibitor-based combinations targeting novel dependencies in MECOM-rearranged (r) AML: AML-194 cell line (AID 2202237;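 note: plate controls were vehicle wells for no effect and wells without cells for full effect; nearly all actives have a fitted effect of over 40% in size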). Put shortly:
as §1

For experiment [11], the target named is Retinaldehyde dehydrogenase 3 (Homo sapiens) (UniProt P47895). As to the kind of experiment: qHTS for Inhibitors of the Aldehyde Dehydrogenase Family (ALDH1A3) Confirmatory screens (AID 2061311; note: potency is the fitted concentration of half-maximal effect; nearly all actives have a fitted effect of over 60% in size). (In qHTS, concentration-response curves come from the screen itself.)
The target of experiment [12] is Retinal dehydrogenase 2 (Homo sapiens) (UniProt O94788). Nature of the experiment: qHTS for Inhibitors of the Aldehyde Dehydrogenase Family (ALDH1A2) Confirmation screens (AID 2061314). Note: potency is the fitted concentration of half-maximal effect; nearly all actives have a fitted effect of over 65% in size.

Where “and” joins values, the source holds several entries; their conditions need not be identical. Equal entries are not always repeated. Inconclusive results are not listed. Values without a mark were called inactive. Calls of active or inactive are those of the source. Calls come from the whole dose curve; as a rule, active = well fitted curve in the direction sought with a large enough effect; inconclusive = small, poorly fitted or top-dose-only effect, or another doubt; inactive = no such curve, though single readings can be large; an effect the other way counts as inactive or inconclusive. Numbered stars: 1 amine (or outer) side, 2 acyl side, 3 side chain; on linkers, the order of the positions; unused ones are H or OH. Square brackets hold non-standard residues; d marks the D form. Peptide text beside a SMILES is read from it. ξ: configuration not given here. X5 = O=C([C@@H](CC(O)CCl)O[*:1])[*:2]; aIle = CC[C@@H](C)[C@H](N)C(=O)O; ξLac(3-iPr) = CC(C)CC(O)C(=O)O; NMeV = CN[CH](C(=O)O)C(C)C; NMeA = CN[CH](C)C(=O)O; βAla = NCCC(=O)O

Cellular tumor antigen p53 (Homo sapiens), sequence (P04637 whole entry, looked up): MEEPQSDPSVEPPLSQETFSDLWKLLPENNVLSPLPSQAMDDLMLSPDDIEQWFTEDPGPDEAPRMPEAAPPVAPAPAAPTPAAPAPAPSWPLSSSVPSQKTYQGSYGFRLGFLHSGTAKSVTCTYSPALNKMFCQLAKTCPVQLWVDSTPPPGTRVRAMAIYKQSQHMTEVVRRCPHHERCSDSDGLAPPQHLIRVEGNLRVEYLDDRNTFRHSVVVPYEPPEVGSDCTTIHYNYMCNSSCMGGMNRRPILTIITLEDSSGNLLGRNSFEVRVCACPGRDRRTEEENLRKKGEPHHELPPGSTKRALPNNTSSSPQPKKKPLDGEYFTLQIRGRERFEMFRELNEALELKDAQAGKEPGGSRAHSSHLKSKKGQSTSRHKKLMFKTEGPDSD

As to `CC1=C[C@H]2O[C@@H]3C[C@H]4OC(=O)/C=C/C=C/C(=O)OCC/C(C)=C/C(=O)OC[C@@]2(CC1)[C@]4(C)[C@]31CO1`, in experiment [1], the Potency was 0.0165 µM (active). The Potency result in experiment [2] and in [3] was “inactive” in each case.

As for `CC1=CC2/C=C(\C)CCCC(O)/C=C/C(=O)OC23C(=O)NC(CC(C)C)C3C1C` (centres undefined), the activation in [1] is 1.79%. Besides, the Potency result in experiment [2] and in experiment [3] was “inactive” in each case.

Take `CO[C@H]1C[C@H](O[C@H]2CC[C@]3(C=O)[C@H]4CC[C@]5(C)[C@@H](C6=CC(=O)OC6)CC[C@]5(O)[C@@H]4CC[C@]3(O)C2)O[C@H](C)[C@H]1O`: the activation in [1] was -29.8%. The Potency result in [2] and in [3] was “inactive” throughout.

Consider `CCC(C)C1NC(=O)C2CCCN2C(=O)C(CC(C)C)OC(=O)CCNC(=O)C(C)N(C)C(=O)C(C(C)C)N(C)C1=O` (centres undefined) (cyclo([ξLac(3-iPr)]PI[NMeV][NMeA][βAla]); configuration not given here), for which, in experiment [1], the activation was -7.14%. Moreover, the Potency entry in experiment [2] and in experiment [3] was “inactive” in each case.

Consider `CC(=O)O[C@H]1CC[C@H]2[C@@H]3CC[C@H]4CC(=O)C=C(C)[C@]4(C)[C@H]3CC[C@]12C`, for which the activation in experiment [1] is -6.33%. Also, the Potency entry in experiment [2] and in [3] was “inactive” in each case.

As to `CCNC(=O)C[C@@H]1N=C(c2ccc(Cl)cc2)c2cc(OC)ccc2-n2c(C)nnc21`, the activation in [1] is -15.8% and 11.6%. In addition, the Potency entry in experiment [2] and in [3] was “inactive” in each case. Besides, the Potency in experiment [4] was 2.63 µM (active); in experiment [5], 0.742 µM (active); in experiment [6] it was 0.468 µM (active); in experiment [7], 0.833 µM (active).

By viability is commonly meant a read-out of living cells in per cent, often relative to untreated cells. As to `O=C(O)CNC(=O)c1c(O)c2ccccc2n(Cc2ccccc2)c1=O`, the activation in [1] was -9.57% and 9.82%. Also, the Potency result in experiment [2], in [3], in [6], in experiment [8], in [9] and in experiment [10] was “inactive” in each case. Further, in experiment [4], the viability is 107%.

`CC(C)=C1CC[C@]23CO[C@H](C2)[C@@](O)(C(=O)O)CCC13` (some centres undefined): the activation in experiment [1] was -4.58%. Further, the Potency result in [2] and in [3] was “inactive” each time.

With `COc1ccc(N(C(=O)Oc2c(C)cccc2C)c2ccnc(Nc3ccc(N4CCN(C)CC4)cc3)n2)c(OC)c1`, the activation in experiment [1] is -14.2%. Moreover, the Potency entry in experiment [2], in experiment [3], in experiment [7] and in experiment [10] was “inactive” each time. Besides, the values for the Potency in experiment [5] and in experiment [9] were 5.9 µM (active) and 2.63 µM (active), respectively.

For the molecule `CC[C@@H](C)[C@@H]1NC(=O)[C@@H]2CCCN2C(=O)[C@@H](CC(O)CCl)OC(=O)CCNC(=O)[C@H](C)N(C)C(=O)[C@H](C(C)C)N(C)C1=O` (some centres undefined) (cyclo([NMeA][βAla][X5]P[aIle][NMeV])), in experiment [1], the activation is -10.7%. In addition, the Potency entry in experiment [2] and in [3] was “inactive” in each case.

As for `CCOC(=O)Nc1ccc(NCc2ccc(F)cc2)cc1N`, the activation in experiment [1] was -10.3% and -0.955%. For the same molecule, the Potency result in experiment [2], in experiment [5], in experiment [6] and in experiment [8] was “inactive” in each case. The viability in experiment [4] was 102%.

As for `Fc1cc(F)c2c(c1)[C@H]1C=CC[C@H]1C(c1cccnc1)N2` (some centres undefined), the activation in [1] is 2.39%. The Potency result in [2] and in experiment [3] was “inactive” each time.

`CC(C)(O)[C@H]1O[C@H]2CC[C@@]3(C)[C@@](O)(CC[C@H]4Cc5c([nH]c6ccccc56)[C@@]43C)C2=CC1=O`: the activation in experiment [1] is 3.82%. The Potency entry in experiment [2] and in experiment [3] was “inactive” throughout.

As to `CN1CC[C@@]2(C)c3cc(O)ccc3N(C)C12` (some centres undefined), in [1], the activation was -31.1%. Besides, the Potency is 10.1 µM (active) in experiment [11] and 4.49 µM (active) in [12].

For `CNC(=O)c1cc(C#N)cc(C)c1NC(=O)c1cc(Br)nn1-c1ncccc1Cl`, the activation in experiment [1] was 18.3%. The Potency result in experiment [2] and in experiment [3] was “inactive” each time.

Consider `Clc1ccc(N2C[C@H]3CC[C@@H](C2)N3)nn1`, for which, in experiment [1], the activation is -0.333%. Also, the Potency entry in experiment [3] is “inactive”.

With `Cc1cc(SCc2sc(-c3ccc(C(F)(F)F)c(F)c3)nc2C)ccc1OCC(=O)O`, the activation in experiment [1] was -16% and 31%. Besides, the Potency entry in [2], in experiment [3] and in experiment [7] was “inactive” each time. Moreover, the viability in [4] is 99.6%. Further, the Potency in experiment [6] is 18.6 µM (active).

For the molecule `CN1CCc2cc3c(cc2[C@H]1[C@@H]1OC(=O)c2c1ccc1c2OCO1)OCO3`, the activation in experiment [1] was -11%. Besides, the Potency entry in [2] and in [3] was “inactive” throughout.

Regarding `CC(=O)O[C@H]1C[C@@H](OC(C)=O)C(C)(C)C2C[C@@H](O)[C@]3(C)C(CC[C@@]4(C)[C@H](C5=CC(=O)OC5O)C[C@H]5O[C@]543)[C@]21C` (some centres undefined), the activation in experiment [1] was -6.87%. Besides, the Potency entry in [2] and in experiment [3] was “inactive” in each case.

Turning to `C=C(C)[C@H]1O[C@H]2CC[C@@]3(C)[C@@](O)(CC[C@H]4[C@@H]5OC(C)(C)[C@H]6C[C@@H]7C(=C)Cc8c(Cl)cc9[nH]c(c5c9c8[C@@]76O)[C@@]43C)[C@]23O[C@@H]3[C@H]1O`, the activation in experiment [1] was -8.93%. Besides, the Potency entry in experiment [2] and in experiment [3] was “inactive” each time.

As for `CC12CCC3C(CCC4(O)CC(O)CCC34C=O)C1(O)CCC2C1=CC(=O)OC1` (centres undefined), the Potency in experiment [1] is 10.7 µM (active). Also, the Potency result in experiment [2] and in [3] was “inactive” each time.

In the case of `C[C@]12CCC(=O)C=C1CC[C@@H]1[C@@H]2[C@@H](O)C[C@]2(C)C(=O)CC[C@@H]12`, in experiment [1], the activation was 11%. The Potency result in experiment [2] and in [3] was “inactive” in each case.

Values taken from PubChem BioAssay (NCATS).
